Source: PubChem
MEKK2mut PB1 HTS: MEK5 binding signal on mutant MEKK2 PB1, primary screen, biochemical, multiplex bead flow cytometry, Alexa488-MEK5 | Alexa488-MEK5 binding to MEKK2 mutant | percent response, % at 10 µM | 290,000 compounds, 0.35% hits | AID 1530, 2009; in the data active means percent response above about 24%, passing the limit was not always enough
UBC13 polyUb: UBC13 polyubiquitin chain formation inhibitors, primary screen, biochemical, TR-FRET, uHTS; inhibition, % at 20 µM; Ubiquitin-conjugating enzyme E2 N (Homo sapiens), P61088; AID 485273, 2010; 330,000 compounds, 0.47% hits; in the data active means inhibition above about 45%, passing the limit was not always enough
Target sequence (P61088 whole entry, looked up): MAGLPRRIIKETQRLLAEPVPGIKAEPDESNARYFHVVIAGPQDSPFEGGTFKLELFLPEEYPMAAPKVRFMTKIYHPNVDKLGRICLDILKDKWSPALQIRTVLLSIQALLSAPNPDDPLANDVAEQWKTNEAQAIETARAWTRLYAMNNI
PREPL inhibitor: PREPL enzyme inhibitors, primary screen, biochemical, fluorescence polarization. Prolyl endopeptidase-like (Homo sapiens), Q4J6C6. inhibition, % at 5.96 µM. recombinant PREPL, fluorescence polarization activity-based probe. AID 2751, 2010. 320,000 compounds, 0.68% hits
MEKK2wt PB1 HTS: modulators of MEK5 binding to wildtype MEKK2, primary screen, biochemical, multiplex bead flow cytometry, Alexa488-MEK5; Mitogen-activated protein kinase kinase kinase 2 (Homo sapiens), Q9Y2U5; 290,000 compounds, 1.1% hits; AID 1531, 2009; Alexa488-MEK5 binding to MEKK2 WT; actives lie on both sides; binding response (% of control), % at 10 µM; in the data active means binding response below about 67% or above about 130%
ATG4B inhibitor: ATG4B protease inhibitors, primary screen, biochemical, fluorescence, uHTS; Cysteine protease ATG4B (Homo sapiens), Q9Y4P1; ATG4B cleavage of LC3-PLA2, NBD-HPC fluorescence, 1 h; inhibition, % at 8.33 µM; 340,000 compounds, 0.51% hits; in the data active means inhibition above about 40%
Target sequence (Q9Y4P1 whole entry, looked up): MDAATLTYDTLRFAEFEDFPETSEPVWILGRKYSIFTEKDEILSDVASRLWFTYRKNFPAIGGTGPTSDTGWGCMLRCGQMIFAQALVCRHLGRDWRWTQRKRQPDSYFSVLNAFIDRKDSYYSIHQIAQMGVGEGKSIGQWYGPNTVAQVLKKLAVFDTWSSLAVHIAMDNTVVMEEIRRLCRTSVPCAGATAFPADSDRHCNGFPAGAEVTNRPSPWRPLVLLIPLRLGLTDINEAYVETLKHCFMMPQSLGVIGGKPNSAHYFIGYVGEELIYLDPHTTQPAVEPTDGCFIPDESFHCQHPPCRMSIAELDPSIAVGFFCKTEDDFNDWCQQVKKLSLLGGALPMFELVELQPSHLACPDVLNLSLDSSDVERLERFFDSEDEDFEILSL
MEKK3 PB1 HTS: modulators of MEKK3-MEK5 PB1 binding, primary screen, biochemical, wildtype MEKK3, multiplex bead flow cytometry, Alexa488-MEK5. 290,000 compounds, 1.4% hits. bead-based flow cytometry, Alexa488-MEK5 binding to MEKK3; actives lie on both sides; 0 = blocked by unlabeled MEK5, 100 = vehicle. binding response (% of control), % at 10 µM. Mitogen-activated protein kinase kinase kinase 3 (Homo sapiens), Q99759;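 active means binding response more than 3 SD above or below the average of its plate-row segment, actives on both sides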;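 further: Alexa488 bead fluorescence after subtracting the streptavidin-only scavenger bead signal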
PREPL inh cf: human PREPL enzyme inhibitors, confirmation, biochemical, fluorescence polarization. inhibition, % at 5.96 µM. shares compounds with PREPL inhibitor. AID 2803, 2010. 2,000 compounds, 67% hits. recombinant PREPL, fluorescence polarization activity probe
Hits are given with their value; 0 = inactive; ? = inconclusive; - = no result shown. This is a sample that favours compounds with a hit; in the whole collection about 3.1% have one here. Unless noted, no stated cut-off is given here; in the data, active means inhibition above about 43%; inactive means the rest.

SMILES	MEKK2mut PB1 HTS	UBC13 polyUb	PREPL inhibitor	MEKK2wt PB1 HTS	ATG4B inhibitor	MEKK3 PB1 HTS	PREPL inh cf
CCc1ccc(CN2CCCC(C(=O)N3CCCCC3)C2)cc1 (stereo not given)	0	0	0	0	0	0	-
COCCCNc1oc(COc2ccc(Cl)cc2Cl)nc1C#N	0	0	0	0	0	0	-
Oc1c(CNc2ccccc2)cc(COCc2ccccc2)c2cccnc12	-	0	0	-	0	-	-
Cc1sc(NC(=O)CSc2nnc(C(C)C)n2C)c(C#N)c1C	0	0	0	0	0	0	-
Fc1ccc(C2=NN(c3ccccc3)C(c3ccco3)C2)cc1 (stereo not given)	0	0	0	0	0	0	-
Cc1ccc(CN2CCCN(Cc3c(F)cccc3Cl)S2(=O)=O)cc1	0	0	0	0	0	0	-
O=C(CCN1C(=O)/C(=C\c2ccccc2Cl)SC1=S)Nc1cccnc1	0	0	0	0	0	0	-
O=C(COc1ccccc1[N+](=O)[O-])N/N=C/c1cccc(OC(=O)c2ccc3c(c2)OCO3)c1	0	0	47	0	0	0	0
CC#C[C@]1(O)CC[C@H]2[C@@H]3CCC4=CC(=O)CCC4=C3[C@@H](c3ccc(N(C)C)cc3)C[C@@]21C	0	0	50	0	0	0	46
COC(=O)CCC(=O)OC1(C)C(=O)C=C2C=C(C3CC3)N(Cc3ccc(OC)cc3)C=C2C1=O (stereo not given)	0	0	59	0	0	0	0
Cc1ccc(CN2CCN(/N=C/c3cccs3)CC2)cc1	0	0	0	0	0	0	-
COc1cc(/C=C2/C(=O)NN(c3ccc(Cl)c(Cl)c3)C2=O)cc([N+](=O)[O-])c1O	0	-	53	0	0	0	0
CCC1CCCCN1CC(=O)Nc1cc(OC)c(OC)cc1C#N (stereo not given)	0	-	-	0	0	0	-
Oc1c(CN2CCOCC2)cc(COCc2ccccc2)c2cccnc12	0	-	56	0	0	0	65
Cc1ccc(C)c(Nc2cc(C)nc3ccccc23)c1	-	0	44	-	0	-	0
CC1=NCC(C)c2c1[nH]c1ccccc21 (stereo not given)	0	0	45	0	0	0	0
COc1ccc(OC)c(Nc2nc(NCCCN(C)C)nc(N)c2[N+](=O)[O-])c1	0	?	47	0	0	0	0
O=c1c2ccc([N+](=O)[O-])cc2ncn1CCOc1ccccc1	0	0	44	0	0	0	0
Cc1ccc([C@@H]2CC=C(C(=O)O)[C@H](c3ccc(C(C)(C)C)cc3)N2S(=O)(=O)c2ccc(C)cc2)cc1	-	0	0	-	0	-	-
Cn1ccnc1C(=O)c1ccc(S(=O)(=O)N2CCCC2)cc1	0	0	0	0	0	0	-
COc1ccc(-n2c(CN3CCN(Cc4ccccc4)CC3)nc3ccc([N+](=O)[O-])cc3c2=O)c(OC)c1	0	0	51	0	0	0	0
CC(Oc1cccc(Br)c1)C(=O)NNC(=O)CCNC(=O)c1ccccc1Cl (stereo not given)	-	0	0	-	0	-	-
COc1ccc(NC(=O)NCCCN2CCN(c3ccccc3F)CC2)cc1	0	0	49	0	0	0	0
COc1ccc(C2CCCN2C(=S)Nc2cccc(Cl)c2C)cc1OC (stereo not given)	0	0	50	0	0	0	0
O=C(O)[C@H](Cc1ccccc1)N1Cc2ccccc2C1=O	-	0	0	-	0	-	-
SMILES	MEKK2mut PB1 HTS	UBC13 polyUb	PREPL inhibitor	MEKK2wt PB1 HTS	ATG4B inhibitor	MEKK3 PB1 HTS	PREPL inh cf
CCCOc1ccccc1C(=O)N1CCNC(=O)C1CC(=O)OC(C)C (stereo not given)	0	0	0	0	0	0	-
COc1ccc(NC(=O)CSc2nc3nc(C)cc(C)c3c(=O)[nH]2)cc1	0	0	45	0	0	0	0
CCCCNC(=S)NCC(c1ccccc1)c1c[nH]c2ccccc12 (stereo not given)	0	0	0	0	0	0	-
COc1ccc(C2c3ccc4ccccc4c3Oc3ncn(CCN4CCOCC4)c(=N)c32)cc1OC (stereo not given)	0	0	46	0	0	0	0
C[n+]1ccccc1/C=C/c1cc(Br)ccc1O	0	0	44	0	0	0	0
c1ccc(-c2csc(NC3CCCCC3)n2)cc1	0	0	0	0	0	0	-
C(=N\Nc1ncnc2ccccc12)/c1ccccc1	0	0	45	0	0	0	0
O=C(Nc1ccc(S(=O)(=O)Nc2ncccn2)cc1)C1=NN(c2ccccc2)C(=O)CC1	0	0	0	0	0	0	-
O=C(COC(=O)c1ccccc1O)Nc1cc([N+](=O)[O-])ccc1Cl	0	0	0	0	0	0	-
CC(C)(C)Cc1nnc(NC(=O)Cc2ccc([N+](=O)[O-])cc2)s1	0	0	0	0	0	0	-
Cc1ccc(Nc2c(-c3ccccn3)nc3ccc(C)cn23)cc1	0	0	63	0	0	0	69
Nc1cc(C(=O)OCC(=O)NNC(=O)c2ccccc2)ccc1Cl	-	0	0	-	0	-	-
C[C@H]1CN([C@@H](C)CO)C(=O)Cc2cc(NS(C)(=O)=O)ccc2O[C@@H]1CN(C)Cc1ccc(Cl)c(Cl)c1	-	0	47	-	0	-	0
Cc1ccccc1NC(=O)C(C#N)Cc1cccnc1 (stereo not given)	0	0	70	0	0	0	0
O=C(O)c1ccc(OCC(F)(F)F)nc1	0	0	0	0	0	0	-
CC1CN(c2nc(Nc3ccccc3F)nc(N)c2[N+](=O)[O-])CC(C)O1 (stereo not given)	0	0	0	0	0	0	-
O=C(N/C=N/O)C(c1ccccc1)c1ncc(C(F)(F)F)cc1Cl (stereo not given)	0	0	0	0	0	0	-
